Experimental data from paper PMC7862700, “An all-to-all approach to the identification of sequence-specific readers for epigenetic DNA modifications on cytosine”.

Assays:
Test in all cases: DAPPL (digital affinity profiling via proximity ligation, sequencing); 10 mM Tris-HCl pH 7.5, 50 mM NaCl, 1 mM DTT, 4% glycerol, room temperature, 30 min; GST-TFs on glutathione beads, 16-mer random dsDNA library, 0.1% formaldehyde crosslink after washing; high values mean tight binding
Settings in all cases: protein: recombinant; tags: N-terminal GST; dsDNA, one strand shown
FLI1 = molecular target: T1, FLI1 (Homo sapiens, UniProt Q01543 1-452)
T1 sequence: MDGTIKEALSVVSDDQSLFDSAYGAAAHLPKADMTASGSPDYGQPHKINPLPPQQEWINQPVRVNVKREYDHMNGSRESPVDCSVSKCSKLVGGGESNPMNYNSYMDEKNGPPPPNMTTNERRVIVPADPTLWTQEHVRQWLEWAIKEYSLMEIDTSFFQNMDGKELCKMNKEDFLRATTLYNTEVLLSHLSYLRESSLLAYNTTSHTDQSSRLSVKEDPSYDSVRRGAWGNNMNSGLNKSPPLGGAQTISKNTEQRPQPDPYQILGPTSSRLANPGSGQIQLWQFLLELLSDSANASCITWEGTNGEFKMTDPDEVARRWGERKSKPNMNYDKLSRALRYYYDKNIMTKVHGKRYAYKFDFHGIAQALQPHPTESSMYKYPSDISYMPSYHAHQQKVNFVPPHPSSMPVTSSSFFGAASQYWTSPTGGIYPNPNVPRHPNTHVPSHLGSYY
In short: (§1)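 Human transcription factors carrying a GST fusion were produced in yeast, bound to glutathione beads, tagged with DNA barcodes and pooled together with a tag-only sample. Each pool was held with 200 nmole of a random double-stranded 16-mer DNA library in Tris/NaCl/DTT/glycerol buffer for 30 min at room temperature, then washed, crosslinked in 0.1% formaldehyde, proximity-ligated with BsaI/T4 ligase (1 h, 37 °C), PCR-amplified and sequenced on an Illumina NextSeq500. Binding signal is the read frequency of each hexamer for a given factor divided by its frequency in the tag-only sample.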

ELK1 = molecular target: T2, ELK1 (Homo sapiens, UniProt P19419 1-428)
T2 sequence: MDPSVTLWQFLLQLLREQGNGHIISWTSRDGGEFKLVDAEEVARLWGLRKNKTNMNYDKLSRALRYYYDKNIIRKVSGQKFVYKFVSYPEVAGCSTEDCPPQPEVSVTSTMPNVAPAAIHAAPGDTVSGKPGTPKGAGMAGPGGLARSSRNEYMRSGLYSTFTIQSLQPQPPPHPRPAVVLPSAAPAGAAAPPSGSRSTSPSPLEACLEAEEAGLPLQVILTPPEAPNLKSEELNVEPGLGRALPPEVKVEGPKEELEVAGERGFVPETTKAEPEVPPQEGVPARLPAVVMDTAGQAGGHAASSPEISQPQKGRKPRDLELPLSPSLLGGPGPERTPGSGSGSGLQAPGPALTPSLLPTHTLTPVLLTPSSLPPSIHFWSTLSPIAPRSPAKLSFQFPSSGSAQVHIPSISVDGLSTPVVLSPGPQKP
In short: as §1

GABPA = molecular target: T3, GABPA (Homo sapiens, UniProt Q06546 1-454)
T3 sequence: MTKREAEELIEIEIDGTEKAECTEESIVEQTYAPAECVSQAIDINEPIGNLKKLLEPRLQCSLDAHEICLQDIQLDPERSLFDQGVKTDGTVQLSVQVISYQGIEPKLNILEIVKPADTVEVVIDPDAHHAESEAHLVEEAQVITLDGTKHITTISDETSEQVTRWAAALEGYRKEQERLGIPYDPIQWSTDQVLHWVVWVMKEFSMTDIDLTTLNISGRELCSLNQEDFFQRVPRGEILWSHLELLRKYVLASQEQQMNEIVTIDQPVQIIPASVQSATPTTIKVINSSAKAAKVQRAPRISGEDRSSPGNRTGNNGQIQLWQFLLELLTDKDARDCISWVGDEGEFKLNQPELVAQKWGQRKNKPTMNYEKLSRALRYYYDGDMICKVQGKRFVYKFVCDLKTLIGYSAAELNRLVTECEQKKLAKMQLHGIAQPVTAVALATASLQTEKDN
In short: as §1

ERG = molecular target: T4, ERG (Homo sapiens, UniProt P11308 1-479)
T4 sequence: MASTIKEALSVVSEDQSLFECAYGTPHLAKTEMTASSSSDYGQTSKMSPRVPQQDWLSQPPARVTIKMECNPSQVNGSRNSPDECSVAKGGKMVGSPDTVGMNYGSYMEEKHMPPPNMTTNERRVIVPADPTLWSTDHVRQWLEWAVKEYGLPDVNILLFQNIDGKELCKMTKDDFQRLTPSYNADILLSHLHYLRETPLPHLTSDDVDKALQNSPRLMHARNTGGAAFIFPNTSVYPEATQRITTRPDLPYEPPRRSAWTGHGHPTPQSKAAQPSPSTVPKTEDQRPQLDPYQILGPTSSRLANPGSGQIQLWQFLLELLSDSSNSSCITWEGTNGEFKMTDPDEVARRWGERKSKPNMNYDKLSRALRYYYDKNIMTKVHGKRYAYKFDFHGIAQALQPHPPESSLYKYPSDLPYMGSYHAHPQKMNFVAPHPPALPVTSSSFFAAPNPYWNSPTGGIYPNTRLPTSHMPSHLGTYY
In short: as §1

ELF1 = ELF1 (Homo sapiens, UniProt P32519 1-619)
In short: as §1

EHF = molecular target: T5, EHF (Homo sapiens, UniProt Q9NZC4 1-300)
T5 sequence: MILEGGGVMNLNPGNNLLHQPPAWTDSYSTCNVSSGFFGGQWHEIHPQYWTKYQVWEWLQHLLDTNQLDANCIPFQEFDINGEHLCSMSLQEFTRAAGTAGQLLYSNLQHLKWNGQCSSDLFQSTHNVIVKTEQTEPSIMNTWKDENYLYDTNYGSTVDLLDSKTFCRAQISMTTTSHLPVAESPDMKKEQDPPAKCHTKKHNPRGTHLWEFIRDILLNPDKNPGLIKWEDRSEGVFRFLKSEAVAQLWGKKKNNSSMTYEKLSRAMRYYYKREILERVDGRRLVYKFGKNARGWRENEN
In short: as §1

SPI1 = SPI1 (Homo sapiens, UniProt P17947 1-270)
In short: as §1

SPIB = SPIB (Homo sapiens, UniProt Q01892 1-262)
In short: as §1

ELK3 = molecular target: T6, ELK3 (Homo sapiens, UniProt P41970 1-407)
T6 sequence: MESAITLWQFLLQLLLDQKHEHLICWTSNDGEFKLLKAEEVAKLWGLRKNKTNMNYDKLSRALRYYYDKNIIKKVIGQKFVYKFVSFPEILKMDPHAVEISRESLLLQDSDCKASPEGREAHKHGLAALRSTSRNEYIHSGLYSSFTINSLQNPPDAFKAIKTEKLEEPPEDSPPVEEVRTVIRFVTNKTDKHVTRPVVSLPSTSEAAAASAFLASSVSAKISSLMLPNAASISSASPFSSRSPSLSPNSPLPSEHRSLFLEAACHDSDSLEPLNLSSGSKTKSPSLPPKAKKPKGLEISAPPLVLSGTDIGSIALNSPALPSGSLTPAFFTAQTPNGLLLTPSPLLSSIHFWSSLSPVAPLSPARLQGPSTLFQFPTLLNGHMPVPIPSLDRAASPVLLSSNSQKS
In short: as §1

ELF1, sequence (P32519 whole entry): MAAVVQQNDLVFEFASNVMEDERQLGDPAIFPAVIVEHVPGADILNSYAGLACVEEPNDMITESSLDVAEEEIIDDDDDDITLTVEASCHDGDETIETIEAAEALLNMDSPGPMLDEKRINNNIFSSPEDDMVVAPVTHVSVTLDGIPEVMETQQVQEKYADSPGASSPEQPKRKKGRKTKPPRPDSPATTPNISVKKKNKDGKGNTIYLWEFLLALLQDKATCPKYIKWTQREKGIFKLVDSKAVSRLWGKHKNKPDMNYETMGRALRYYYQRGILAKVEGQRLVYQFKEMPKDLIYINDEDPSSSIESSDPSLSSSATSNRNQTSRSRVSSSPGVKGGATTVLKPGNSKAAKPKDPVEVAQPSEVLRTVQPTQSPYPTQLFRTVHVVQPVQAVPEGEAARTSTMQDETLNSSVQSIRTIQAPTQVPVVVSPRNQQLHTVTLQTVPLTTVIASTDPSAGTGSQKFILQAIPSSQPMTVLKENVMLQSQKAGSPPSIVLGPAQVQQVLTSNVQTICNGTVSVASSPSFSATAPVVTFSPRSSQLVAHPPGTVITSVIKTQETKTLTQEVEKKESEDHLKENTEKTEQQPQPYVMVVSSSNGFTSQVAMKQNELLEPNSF
SPIB, sequence (Q01892 whole entry): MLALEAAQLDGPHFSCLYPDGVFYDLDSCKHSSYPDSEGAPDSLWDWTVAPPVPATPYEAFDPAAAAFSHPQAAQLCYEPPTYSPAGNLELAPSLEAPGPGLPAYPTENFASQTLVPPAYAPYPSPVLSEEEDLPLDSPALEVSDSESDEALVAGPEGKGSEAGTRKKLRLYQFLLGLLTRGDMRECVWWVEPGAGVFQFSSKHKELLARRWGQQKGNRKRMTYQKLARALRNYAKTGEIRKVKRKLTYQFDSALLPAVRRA

Sequence: CACTCG
- binding signal (FLI1): 1.1 fold enrichment (6-mer frequency, TF over GST control)
- binding signal (ELK1): 1.26 fold enrichment (6-mer frequency, TF over GST control)
- binding signal (GABPA): 1.08 fold enrichment (6-mer frequency, TF over GST control)
- binding signal (ERG): 1.15 fold enrichment (6-mer frequency, TF over GST control)
- binding signal (ELF1): 1.2 fold enrichment (6-mer frequency, TF over GST control)
- binding signal (EHF): 1.18 fold enrichment (6-mer frequency, TF over GST control)
- binding signal (SPI1): 1.01 fold enrichment (6-mer frequency, TF over GST control)
- binding signal (SPIB): 1.18 fold enrichment (6-mer frequency, TF over GST control)
- binding signal (ELK3): 1.2 fold enrichment (6-mer frequency, TF over GST control)

Sequence: CTCACC
- binding signal (FLI1): 1.26 fold enrichment (6-mer frequency, TF over GST control)
- binding signal (ELK1): 1.32 fold enrichment (6-mer frequency, TF over GST control)
- binding signal (GABPA): 1.32 fold enrichment (6-mer frequency, TF over GST control)
- binding signal (ERG): 1.13 fold enrichment (6-mer frequency, TF over GST control)
- binding signal (ELF1): 1.2 fold enrichment (6-mer frequency, TF over GST control)
- binding signal (EHF): 1.24 fold enrichment (6-mer frequency, TF over GST control)
- binding signal (SPI1): 1.24 fold enrichment (6-mer frequency, TF over GST control)
- binding signal (SPIB): 1.34 fold enrichment (6-mer frequency, TF over GST control)
- binding signal (ELK3): 1.3 fold enrichment (6-mer frequency, TF over GST control)

Sequence: ATTCCC
- binding signal (FLI1): 1.37 fold enrichment (6-mer frequency, TF over GST control)
- binding signal (ELK1): 1.32 fold enrichment (6-mer frequency, TF over GST control)
- binding signal (GABPA): 1.38 fold enrichment (6-mer frequency, TF over GST control)
- binding signal (ERG): 1.3 fold enrichment (6-mer frequency, TF over GST control)
- binding signal (ELF1): 1.4 fold enrichment (6-mer frequency, TF over GST control)
- binding signal (EHF): 1.35 fold enrichment (6-mer frequency, TF over GST control)
- binding signal (SPI1): 1.34 fold enrichment (6-mer frequency, TF over GST control)
- binding signal (SPIB): 1.48 fold enrichment (6-mer frequency, TF over GST control)
- binding signal (ELK3): 1.44 fold enrichment (6-mer frequency, TF over GST control)

Sequence: GAAGCG
- binding signal (FLI1): 1.37 fold enrichment (6-mer frequency, TF over GST control)
- binding signal (ELK1): 1.24 fold enrichment (6-mer frequency, TF over GST control)
- binding signal (GABPA): 1.27 fold enrichment (6-mer frequency, TF over GST control)
- binding signal (ERG): 1.42 fold enrichment (6-mer frequency, TF over GST control)
- binding signal (ELF1): 1.29 fold enrichment (6-mer frequency, TF over GST control)
- binding signal (EHF): 1.53 fold enrichment (6-mer frequency, TF over GST control)
- binding signal (SPI1): 1.43 fold enrichment (6-mer frequency, TF over GST control)
- binding signal (SPIB): 1.28 fold enrichment (6-mer frequency, TF over GST control)
- binding signal (ELK3): 1.49 fold enrichment (6-mer frequency, TF over GST control)

Sequence: CGAACT
- binding signal (FLI1): 1.16 fold enrichment (6-mer frequency, TF over GST control)
- binding signal (ELK1): 1.17 fold enrichment (6-mer frequency, TF over GST control)
- binding signal (GABPA): 1.24 fold enrichment (6-mer frequency, TF over GST control)
- binding signal (ERG): 1.06 fold enrichment (6-mer frequency, TF over GST control)
- binding signal (ELF1): 1.24 fold enrichment (6-mer frequency, TF over GST control)
- binding signal (EHF): 1.17 fold enrichment (6-mer frequency, TF over GST control)
- binding signal (SPI1): 1.16 fold enrichment (6-mer frequency, TF over GST control)
- binding signal (SPIB): 1.03 fold enrichment (6-mer frequency, TF over GST control)
- binding signal (ELK3): 1.13 fold enrichment (6-mer frequency, TF over GST control)

Sequence: GAACTT
- binding signal (FLI1): 1.68 fold enrichment (6-mer frequency, TF over GST control)
- binding signal (ELK1): 1.65 fold enrichment (6-mer frequency, TF over GST control)
- binding signal (GABPA): 1.62 fold enrichment (6-mer frequency, TF over GST control)
- binding signal (ERG): 1.58 fold enrichment (6-mer frequency, TF over GST control)
- binding signal (ELF1): 1.7 fold enrichment (6-mer frequency, TF over GST control)
- binding signal (EHF): 1.59 fold enrichment (6-mer frequency, TF over GST control)
- binding signal (SPI1): 1.74 fold enrichment (6-mer frequency, TF over GST control)
- binding signal (SPIB): 1.69 fold enrichment (6-mer frequency, TF over GST control)
- binding signal (ELK3): 1.7 fold enrichment (6-mer frequency, TF over GST control)

Sequence: CTATGA
- binding signal (FLI1): 1.03 fold enrichment (6-mer frequency, TF over GST control)
- binding signal (ELK1): 1.13 fold enrichment (6-mer frequency, TF over GST control)
- binding signal (GABPA): 1.18 fold enrichment (6-mer frequency, TF over GST control)
- binding signal (ERG): 1.06 fold enrichment (6-mer frequency, TF over GST control)
- binding signal (ELF1): 1.16 fold enrichment (6-mer frequency, TF over GST control)
- binding signal (EHF): 1.14 fold enrichment (6-mer frequency, TF over GST control)
- binding signal (SPI1): 1.03 fold enrichment (6-mer frequency, TF over GST control)
- binding signal (SPIB): 1.13 fold enrichment (6-mer frequency, TF over GST control)
- binding signal (ELK3): 1.01 fold enrichment (6-mer frequency, TF over GST control)

Sequence: GTTACA
- binding signal (FLI1): 1.15 fold enrichment (6-mer frequency, TF over GST control)
- binding signal (ELK1): 1.1 fold enrichment (6-mer frequency, TF over GST control)
- binding signal (GABPA): 1.09 fold enrichment (6-mer frequency, TF over GST control)
- binding signal (ERG): 1.13 fold enrichment (6-mer frequency, TF over GST control)
- binding signal (ELF1): 1.14 fold enrichment (6-mer frequency, TF over GST control)
- binding signal (EHF): 1.2 fold enrichment (6-mer frequency, TF over GST control)
- binding signal (SPI1): 1.11 fold enrichment (6-mer frequency, TF over GST control)
- binding signal (SPIB): 1.09 fold enrichment (6-mer frequency, TF over GST control)
- binding signal (ELK3): 1.24 fold enrichment (6-mer frequency, TF over GST control)
